# Screens (PubChem)
# TDP1 cell noCPT: qHTS for Inhibitors of human tyrosyl-DNA phosphodiesterase 1 (TDP1): qHTS in cells in absence of CPT. AID 686978, 2013. DT40 Tdp1-/- hTDP1 cells, no CPT, ATP luminescence, 48 h. Potency, µM (titrated, usually from 46.2 µM), usual class: inhibitors. hit rate 15% among 420,000; note: nearly all actives have a fitted effect of over 55% in size
#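 Compound effects on proliferation are scored in DT40 Tdp1-/-;hTDP1 cells in the absence of CPT. ATP levels (CellTiter-Glo luminescence) are recorded after a ≥48 hr, 37 °C incubation.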
# IL-1B inflam inh: blocks inflammasome-driven IL-1 beta release. AID 743279. activity change, % at 57.5 µM. hit rate 4.7% among 360,000. THP-1 LPS/ATP IL-1B secretion, AlphaLISA, 16 h; hits give low values; in the data active = activity change below about -50%; inconclusive = mostly about -30% to -49%
#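 Secreted IL-1B measured by AlphaLISA bead assay after 16 h compound exposure of THP-1 cells; compounds (final up to 57.5 uM) added 1 h before LPS (250 ng/mL) and ATP (1.25 mM) stimulation; lower signal means less secretion.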
# ClpP mod: qHTS Assay for Activators of ClpP; purified B. subtilis ClpP, FRET peptide cleavage, 20 min; Potency, µM (top dose mostly 57.5 µM); hit rate 1.9% among 340,000; AID 651965, 2013; active = well fitted falling curve with a large enough effect; inconclusive = small, poorly fitted or top-dose-only effect; inactive = no such curve, though single readings can be large or run the other way; note: the source files actives as falling curves though it sought activators and does not explain the sign; nearly all actives have a fitted effect of over 65% in size
# Target sequence (P80244 whole entry, looked up): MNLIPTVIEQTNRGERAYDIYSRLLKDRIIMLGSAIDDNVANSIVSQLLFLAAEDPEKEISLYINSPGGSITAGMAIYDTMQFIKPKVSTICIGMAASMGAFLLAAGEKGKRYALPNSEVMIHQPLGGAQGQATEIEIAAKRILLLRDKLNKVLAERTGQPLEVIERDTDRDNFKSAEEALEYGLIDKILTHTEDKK
#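 Buffer: 100 mM Tris/HCl pH8, 100 mM KCl, 0.05% low protease BSA, 2.5% glycerol, 0.01% Tween-20. ClpP 10 microg/mL final; 20 min RT; delta FRET normalized to ADEP and DMSO controls.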
# DRD3 antagonist: antagonists of human D3 dopamine receptor; D3R cells, DiscoveRx beta-arrestin luminescence, antagonist mode; hits give low values; max response, negative = inhibition, %; hit rate 2.5% among 360,000; in the data active = max response below about -50%; inconclusive = no clear call, values can overlap the other calls
# Target sequence (P35462 whole entry, looked up): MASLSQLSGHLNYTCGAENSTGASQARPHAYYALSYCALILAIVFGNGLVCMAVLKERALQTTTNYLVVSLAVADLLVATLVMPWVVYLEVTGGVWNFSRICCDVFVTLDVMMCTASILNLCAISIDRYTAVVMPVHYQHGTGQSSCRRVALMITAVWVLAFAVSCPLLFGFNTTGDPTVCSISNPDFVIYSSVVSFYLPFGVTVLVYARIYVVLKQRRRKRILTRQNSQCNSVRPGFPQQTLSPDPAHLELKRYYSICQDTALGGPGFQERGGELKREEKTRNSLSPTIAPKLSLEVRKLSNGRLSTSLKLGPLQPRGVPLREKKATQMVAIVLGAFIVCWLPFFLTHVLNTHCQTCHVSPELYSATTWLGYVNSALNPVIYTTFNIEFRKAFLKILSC
#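 Cells plated overnight at 1500 cells/well, then exposed to library compounds with dopamine controls for 90 minutes at 37 degrees C. DiscoveRx reagent added for 30–60 minutes at room temperature; luminescence read, quantitative HTS format.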
# DRD3 agonist: activates the human D3 dopamine receptor; P35462; D3R DiscoveRx beta-arrestin cells, luminescence, 90 min; max activation, %; hit rate 0.58% among 410,000; in the data active = max activation above about 30%
#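 Agonist mode: compounds and dopamine controls were applied to plated cells for 90 min at 37 degrees C after an overnight attachment at 1500 cells/well. Luminescent read-out followed 30 - 60 minutes at room temperature with DiscoveRx detection reagent.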
# DT40 TDP1 CPT: growth inhibition of DT40 Tdp1-/-;hTDP1 cells with camptothecin (screen for TDP1 inhibitors) | Potency, µM (highest dose often 46.2 µM), most hits filed as inhibitors | AID 686979 | chicken DT40 Tdp1-/-;hTDP1 cells + 20 nM CPT, ATP luminescence, 48 h | hit rate 12% among 420,000; note: nearly all actives have a fitted effect of over 55% in size
#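 Cell growth measured by CellTiter-Glo luminescence after a minimum 48 h, 37 C compound exposure with 20 nM CPT in Tdp1-knockout DT40 cells stably expressing hTDP1, seeded 400/well; qHTS titration format.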
# Numbers stand for hits; 0 = inactive; ? = inconclusive; - = not tested or not shown. Hits are enriched below; roughly 21% of the tested compounds scored in any of these assays. Unless noted, calls come from the whole dose curve; as a rule, active = well fitted inhibition curve with a large enough effect; inconclusive = small, poorly fitted or top-dose-only effect; inactive = flat fitted curve, though single readings scatter.
SMILES,TDP1 cell noCPT,IL-1B inflam inh,ClpP mod,DRD3 antagonist,DRD3 agonist,DT40 TDP1 CPT
Cc1cccc(NC(=O)CSCC(=O)N2CCN(Cc3ccc4c(c3)OCO4)CC2)c1,0,0,0,0,0,0
O=C(Cc1ccccc1)N1CCC(c2nc3ccccc3[nH]2)CC1,0,0,0,0,0,0
O=C(c1nc2ccc(Cl)cn2c1CNCC[C@@H]1C[C@@H]2C=C[C@H]1C2)N1CCCCCCC1,?,-72,-,?,0,?
Cc1ccccc1CS(=O)(=O)Cc1ccc(C(=O)NCCc2ccc(Cl)cc2)o1,?,-,0,-,0,21µM
O=S(=O)(NC1CCN(Cc2ccccc2)CC1)c1cccc2cccnc12,18µM,0,0,?,0,?
Cc1cccc(N(C(=O)c2snc(C(N)=O)c2N)C(C(=O)NCC2CCCO2)c2cccs2)c1 (configuration not stated),0.41µM,0,?,0,0,0
CCOC(=O)C1(Cc2cccc(F)c2)CCN(Cc2c(C)nn(CC)c2C)CC1,?,0,0,0,0,23µM
Cc1ccc(NCc2cccn2-c2nnc(N3CCC(C(=O)NCCc4ccccc4)CC3)s2)cc1,?,-,0,-,0,?
Cc1cc(=O)oc2cc(OCC3CC(c4ccccc4)=NO3)ccc12 (configuration not stated),18µM,0,28µM,0,0,16µM
COc1cc(C=C(c2nc3ccccc3s2)c2nc3ccccc3s2)ccc1O,0,-90,-,?,0,0
CCOC(=O)c1cnc2cc(Cl)c(OC)cc2c1Nc1ccc(Br)cc1C,0,-,0,-,0,0
Cn1c(-c2ccc(-c3ccccc3)cc2)c[nH]c1=S,?,0,12.6µM,?,0,8.2µM
COc1ccccc1-c1cc(C2CC2)nc(N)c1C#N,0,0,28µM,0,0,0
COc1cccc(Nc2ncc3nc(-c4ccc(F)cc4)c(=O)n(CCC#N)c3n2)c1,0,-,-,-,-,0
COC(=O)C1=C(C(=O)OC)[C@@H]2Nc3ccccc3[C@@]23C[C@@H](C(=O)OC)N(C(=O)CC(C)C)C3=N1,0,0,0,0,0,0
Cc1cc(C)cc(NC(=O)C(=O)NC(C)c2ccccc2)c1 (configuration not stated),?,-,0,-,0,?
COc1ccc(N=C2C(=O)N3c4c(cccc42)C(C)=CC3(C)C)cc1,2.6µM,0,0,-50,0,5.2µM
CCc1nc2c(OCCc3cccc(OC)c3)cccn2c1N(C=O)Cc1ccccc1,?,?,0,0,0,?
CCCC(=O)NCCCc1nc2ccccc2n1C(C)C,15µM,0,0,0,0,?
O=C(C1CC12CCN(Cc1cccc3cccnc13)CC2)N1CCN(Cc2cccs2)CC1 (configuration not stated),?,-,-,-,-,1.6µM
O=C(CSc1nc2ccccc2n1Cc1ccc(F)c(Cl)c1)N1CCN(c2ccc(F)cc2)CC1,9.2µM,-,0,-,0,18µM
CCN(c1ccccc1)S(=O)(=O)c1ccc(C(=O)N(CCCN(C)C)c2nc3cc4c(cc3s2)OCO4)cc1,?,-57,0,0,0,18µM
COc1cccc(CN2C(=O)C(C)N(C(=O)c3ccccc3)c3ccccc32)c1 (configuration not stated),6.5µM,0,-,0,0,13µM
CC(=O)c1ccc(NC(=O)c2nc(-c3ccccc3)n(-c3ccccc3Cl)n2)cc1,18µM,-,0,-,0,26µM
Cc1cc(C)cc(NC(=O)C2CCN(C(=O)c3cnn(-c4ccccc4)c3-n3cccc3)CC2)c1,14.6µM,-,0,-,0,18.4µM
SMILES,TDP1 cell noCPT,IL-1B inflam inh,ClpP mod,DRD3 antagonist,DRD3 agonist,DT40 TDP1 CPT
CCCCCCCCC(=O)N1CCN(c2cc3c(cc2F)c(=O)c(C(=O)O)cn3CC)CC1,0,0,0,0,0,0
CCC(=O)Nc1nnc(SCC(=O)NCCc2ccc(OC)c(OC)c2)s1,0,0,0,0,0,0
COc1cccc(C(=O)CC(=O)C(=O)Nc2cccc([N+](=O)[O-])c2C)c1,12µM,-92,-,0,0,15µM
CN(C)c1ccc(NS(=O)(=O)c2ccc(Cl)cc2)cc1,?,0,0,0,0,18.4µM
C=CCn1c(-c2ccc(OC)c(OC)c2)n[nH]c1=S,0,0,0,0,0,0
COC(=O)[C@@]12C[C@@H](CC(=O)NCc3ccc(C)o3)C(=O)N(Cc3ccc4c(c3)OCO4)C1=CCC(C)(C)C2,12µM,?,0,0,0,21µM
O=C(CCn1nc(-c2ccc(Cl)cc2)ccc1=O)N1CCN(c2ccc(F)cc2)CC1,21µM,?,0,0,0,?
CC(C)c1ccc(NC(=O)C2CCN(S(=O)(=O)c3ccc4c(c3)C(C)(C)C(=O)N4C)CC2)cc1,?,0,0,0,0,16µM
COc1ccc(/C=C2\SC(=S)N(CCC(=O)N3CCOCC3)C2=O)cc1,?,-66.5,0,0,0,?
Cc1nnc(SCc2cc(=O)[nH]c(N3CCN(C)CC3)n2)s1,0,0,0,0,0,0
CCOc1ccc(NC(=O)Nc2ccc3nsnc3c2)cc1,?,?,0,0,0,?
Nc1ccc(SC(F)(F)F)cc1C(=O)c1ccccc1,?,-103,0,0,0,?
CN(C)c1ccc(NC(=O)c2cn(-c3ccccc3)nc2-c2cccs2)cc1,?,?,0,0,0,0
CSc1c(CC(=O)Nc2ccccc2C(F)(F)F)n(Cc2ccccc2)c2ccccc12,?,0,0,0,0,?
COC(=O)Nc1ccc(S(=O)(=O)N2CCC(C)CC2)cc1,0,0,0,0,0,0
O=C(Nc1cccc(NC(=O)c2cncc(Br)c2)c1)c1cncc(Br)c1,4.6µM,0,0,0,0,12µM
O=c1c2[nH]c3ccccc3c2nc(SCc2cccc(F)c2)n1-c1ccccc1,23µM,-,0,-,0,?
CCn1c(CN2CCC(C)CC2)nc2cc(S(=O)(=O)N3CCCCC3)ccc21,13µM,0,0,-83.1,0,?
COc1ccc(NC(=O)C2(C)Cc3c(-c4ccccc4)ccnc3O2)cc1OC (configuration not stated),?,0,0,0,0,?
O=S1(=O)CC(N2CCN(CC3CC3)CC2)CN1Cc1ccc(F)cc1 (configuration not stated),?,0,0,0,0,0
COc1ccc(N2CCN(C(=O)C3CCN(S(=O)(=O)N4CCOCC4)CC3)CC2)cc1,13µM,0,0,0,0,?
CCN(CCCNc1ncnc2nc[nH]c12)c1cccc(C)c1,?,0,0,0,0,18.4µM
COC(=O)c1c(NC(=O)/C(C#N)=C/c2ccc(OC)cc2)sc2c1CCC2,0,-,0,-,0,0
COC(C[C@@H](O)C[C@@H](O)[C@@H](C)OCc1ccccc1)OC,0,0,0,0,0,0
COc1ccc(C=C(C(=O)c2ccccc2)C(=O)c2ccccc2)cc1,?,-82,0,0,0,?
